# In PubChem BioAssay:
# For some of these results: Potency and affinity values are given separately. Active and inactive are the calls of the source.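 How the source made its calls, unless noted: active means membrane potential signal rise above negative control mean plus 3 SD in both duplicates, also active in the earlier TRPC4 screen; inactive means the rest.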
# Legend:
# [1] = test system: TRPC4 beta (transient receptor potential cation channel C4), mouse; assay: TRPC4 cation channel opening, retest – cell-based, Fluo4 calcium, HEK293 TRPC4beta/mu-opioid, duplicates, 10 µM, confirmation (AID 2426;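 active means fluorescence ratio normalized to control raised more than 50% in primary screen plus both repeat runs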;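 on activation: percent rise of integrated ratio over buffer wells lacking compound which define 0%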); conditions: Fluo4 calcium fluorescence, at 10 µM; hits give high values
# [2] = test system: transient receptor potential cation channel C4 beta (TRPC4), mouse; assay: TRPC4 cation channel opening, second retest – cell-based, second round, Fluo4, HEK293 TRPC4beta/mu-opioid, 1 µM, confirmation (AID 2461;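 active means primary screen active and over 50% activation in each of two duplicate runs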;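 on activation: 0% = wells without test compound as baseline of integrated fluorescence ratio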); conditions: Fluo4 calcium fluorescence, at 1 µM; hits give high values
# [3] = test system: TRPC4 (transient receptor potential cation channel C4 beta), mouse; assay: potentiation of DAMGO EC20 TRPC4 response – cell-based, second round, Fluo-4, HEK293 TRPC4beta/mu-opioid, 1 µM, confirmation (AID 2554;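 active means primary screen hit whose fluorescence ratio, in both repeats, exceeds the weak agonist control mean by 3 SD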); conditions: DAMGO EC20, Fluo-4 calcium flux, at 1 µM; hits give high values
# [4] = test system: TRPC4 beta (transient receptor potential cation channel C4), mouse; assay: potentiation of DAMGO EC20 TRPC4 response – cell-based, Fluo-4, HEK293 TRPC4beta/mu-opioid, confirmation (AID 2555;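 active means primary screen hit whose calcium fluorescence ratio, in both repeats, exceeds the weak agonist control mean by 3 SD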); conditions: DAMGO EC20, Fluo-4 calcium flux, at 10 µM; hits give high values
# [5] = target: Short transient receptor potential channel 4 (Mus musculus) (UniProt Q9QUQ5); assay: blockers of DAMGO-evoked TRPC4 calcium flux – cell-based, Fluo4, HEK293 TRPC4beta/mu-opioid, confirmation (AID 2636;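 active means calcium signal cut by more than 3 SD below the full-agonist control yet still positive, in both repeats and the earlier primary screen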); conditions: at 10 µM; hits give high values
# Chain of Short transient receptor potential channel 4 (Mus musculus) (Q9QUQ5 whole entry, looked up): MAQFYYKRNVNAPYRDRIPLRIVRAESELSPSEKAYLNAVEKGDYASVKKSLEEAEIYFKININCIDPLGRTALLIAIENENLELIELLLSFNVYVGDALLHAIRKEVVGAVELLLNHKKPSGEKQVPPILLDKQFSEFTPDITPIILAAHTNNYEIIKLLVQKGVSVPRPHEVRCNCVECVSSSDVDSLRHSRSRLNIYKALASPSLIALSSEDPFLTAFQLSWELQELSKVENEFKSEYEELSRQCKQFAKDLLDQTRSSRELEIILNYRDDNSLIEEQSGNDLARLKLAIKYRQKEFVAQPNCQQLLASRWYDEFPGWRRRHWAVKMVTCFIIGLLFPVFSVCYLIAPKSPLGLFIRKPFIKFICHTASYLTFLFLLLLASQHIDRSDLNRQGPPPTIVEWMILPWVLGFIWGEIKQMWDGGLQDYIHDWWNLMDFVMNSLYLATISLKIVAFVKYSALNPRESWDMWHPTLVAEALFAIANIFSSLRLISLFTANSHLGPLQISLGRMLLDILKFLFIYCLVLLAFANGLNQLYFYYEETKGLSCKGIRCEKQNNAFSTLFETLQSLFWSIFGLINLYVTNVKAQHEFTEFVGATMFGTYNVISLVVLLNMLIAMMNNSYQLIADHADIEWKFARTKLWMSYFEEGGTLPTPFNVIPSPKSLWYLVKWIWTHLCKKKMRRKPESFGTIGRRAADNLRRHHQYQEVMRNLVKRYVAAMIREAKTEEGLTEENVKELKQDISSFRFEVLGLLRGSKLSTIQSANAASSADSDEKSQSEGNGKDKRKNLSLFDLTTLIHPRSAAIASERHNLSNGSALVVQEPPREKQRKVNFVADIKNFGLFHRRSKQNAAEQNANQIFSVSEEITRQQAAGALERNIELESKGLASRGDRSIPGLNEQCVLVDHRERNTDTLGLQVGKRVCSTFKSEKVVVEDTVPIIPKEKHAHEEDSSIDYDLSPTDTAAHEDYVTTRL
# [6] = target: Short transient receptor potential channel 4 (Mus musculus) (UniProt Q9QUQ5); assay: blockers of DAMGO-evoked TRPC4 calcium flux – cell-based, second round, Fluo4, HEK293 TRPC4beta/mu-opioid, 1 µM, confirmation (AID 2637;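 active means calcium signal ratio cut to more than 3 SD under the fully stimulated control mean yet still positive, in both repeats and the primary screen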); conditions: at 1 µM; hits give high values
# [7] = target: Short transient receptor potential channel 4 (Mus musculus) (UniProt Q9QUQ5); assay: potentiation of DAMGO-evoked TRPC4 calcium signal – cell-based, HEK293 TRPC4/mu-opioid, Fluo-4 calcium, EC20 DAMGO, dose response (AID 434941;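 active means earlier screen potentiator hit that boosts the TRPC4 ion channel at some dose, with a dose response; inactive means no potentiation, no dose response, or not a prior hit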;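 further: calcium entry triggered by an EC20 dose of DAMGO at the co-expressed mu-opioid receptor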); conditions: HEK293 TRPC4/mu-opioid cells, Fluo-4 calcium fluorescence; series mostly up to 20 µM
# [8] = target: Short transient receptor potential channel 4 (Mus musculus) (UniProt Q9QUQ5); assay: block of DAMGO-driven TRPC4 calcium entry – cell-based, HEK293 TRPC4/mu-opioid, Fluo-4 calcium, dose response (AID 434942;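 active means primary screen inhibitor hit that blocks the TRPC4 channel at some tested dose, yielding a dose curve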); conditions: HEK293 TRPC4/mu-opioid cells, DAMGO-evoked Fluo-4 calcium ratio; series mostly up to 20 µM
# [9] = target: Short transient receptor potential channel 6 (Mus musculus) (UniProt Q61143); assay: TRPC6 blockade by TRPC4 inhibitor hits – cell-based, HEK293, membrane potential dye, duplicate, selectivity assay for TRPC4 inhibitor project, confirmation (AID 434948;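 active means active in primary screen and both duplicates, each dropping signal beyond three positive-control SD with fluorescence still positive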); conditions: HEK293 TRPC6, membrane potential dye fluorescence, at 10 µM, stimulated with maximal-effect acetylcholine; hits give high values
# Chain of Short transient receptor potential channel 6 (Mus musculus) (Q61143 whole entry, looked up): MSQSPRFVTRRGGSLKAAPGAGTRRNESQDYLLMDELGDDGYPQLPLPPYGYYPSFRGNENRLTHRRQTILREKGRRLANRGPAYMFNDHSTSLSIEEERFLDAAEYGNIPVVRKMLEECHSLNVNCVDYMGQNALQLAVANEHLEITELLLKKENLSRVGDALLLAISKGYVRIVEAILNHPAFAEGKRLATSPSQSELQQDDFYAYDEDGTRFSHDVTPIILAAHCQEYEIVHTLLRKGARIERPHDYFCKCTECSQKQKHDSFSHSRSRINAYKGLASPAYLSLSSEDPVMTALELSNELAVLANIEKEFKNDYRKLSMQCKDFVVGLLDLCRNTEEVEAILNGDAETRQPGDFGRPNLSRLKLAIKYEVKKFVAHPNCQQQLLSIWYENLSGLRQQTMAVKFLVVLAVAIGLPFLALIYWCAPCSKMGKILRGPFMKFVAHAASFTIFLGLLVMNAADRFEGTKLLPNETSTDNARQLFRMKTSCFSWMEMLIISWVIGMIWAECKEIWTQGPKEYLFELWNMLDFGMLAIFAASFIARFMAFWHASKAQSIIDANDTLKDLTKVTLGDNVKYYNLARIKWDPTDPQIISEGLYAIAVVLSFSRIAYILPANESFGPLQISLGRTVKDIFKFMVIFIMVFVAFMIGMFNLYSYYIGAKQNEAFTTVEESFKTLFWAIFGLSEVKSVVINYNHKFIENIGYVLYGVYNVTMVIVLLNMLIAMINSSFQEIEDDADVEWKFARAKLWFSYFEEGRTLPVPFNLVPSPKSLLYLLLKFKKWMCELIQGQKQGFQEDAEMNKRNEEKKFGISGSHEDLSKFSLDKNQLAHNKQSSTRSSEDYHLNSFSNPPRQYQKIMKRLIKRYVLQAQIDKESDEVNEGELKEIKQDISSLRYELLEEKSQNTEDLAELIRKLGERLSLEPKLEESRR
# [10] = target: Short transient receptor potential channel 6 (Mus musculus) (UniProt Q61143); assay: TRPC6 opening by TRPC4 activator hits – cell-based, HEK293, membrane potential dye, duplicate, selectivity assay for TRPC4 activator project, confirmation (AID 434950); conditions: HEK293 TRPC6, membrane potential fluorescence, at 10 µM; activation: hits give high values; outcome: activation;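 on activation: 0% = buffer only wells and 100% = acetylcholine maximal-effect wells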
# [11] = target: Short transient receptor potential channel 6 (Mus musculus) (UniProt Q61143); assay: positive modulators of mouse TRPC6 channel – HEK293 cells, membrane potential dye, duplicate, selectivity assay for TRPC4 potentiator project, confirmation (AID 434952;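 active means compound raising the membrane signal above positive-control mean plus 3 SD in both repeats, and a primary screen hit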); conditions: HEK293 TRPC6, membrane potential dye fluorescence, at 10 µM, maximal acetylcholine added after compound; hits give high values
# [12] = target: Short transient receptor potential channel 4 (Mus musculus) (UniProt Q9QUQ5); assay: calcium flux activators in TRPC4/5HT1a cells, counter-screen for TRPC4 activator project, cell-based, second counter screen, HEK293 TRPC4/5HT1a, Fluo-4 (AID 434977;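 active means calcium signal rise above buffer-control mean plus 5 SD in both duplicates, and also a hit in the primary screen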;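 on activation: plate controls were assay buffer for no effect and maximal serotonin response for full effect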); conditions: Fluo-4 calcium flux, at 10 µM; hits give high values
# [13] = serotonin-gated TRPC4 signal block – cell-based, second counter screen, HEK293 TRPC4/5HT1a, Fluo-4, counter-screen for TRPC4 inhibitor project, confirmation (AID 434978;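 active means primary screen active whose calcium signal fell more than 3 SD beyond the full-serotonin control mean in both duplicate plates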;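 further: serotonin given first at submaximal then at maximal dose after compound preincubation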); conditions: Fluo-4 calcium flux, at 10 µM, serotonin added to trigger calcium flux; hits give high values
# [14] = test system: TRPC4 (mouse), co-expressed with 5HT1a in HEK293; assay: enhancement of serotonin-evoked TRPC4 response – cell-based, second counter screen, HEK293 TRPC4/5HT1a, Fluo-4, counter-screen for TRPC4 potentiator project, confirmation (AID 434979;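 active means signal rise over 3 SD above mean of control wells given weak agonist, in both repeats and first screen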); conditions: Fluo-4 calcium flux, at 10 µM, serotonin added at its EC20 dose; hits give high values
# [15] = nonspecific calcium rise without TRPC4 – cell-based, HEK293 mu-opioid receptor line, counter-screen for TRPC4 activator project, confirmation (AID 449723;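 active means hit in primary screen, with calcium signal over 5 SD above buffer well mean in both duplicates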;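 further: counter screen cells carry the mu-opioid receptor alone and lack TRPC4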); conditions: HEK293 mu-opioid cells, Fluo-4 calcium fluorescence, at 10 µM; hits give high values
# [16] = nonspecific potentiation of DAMGO calcium response – cell-based, HEK293 mu-opioid receptor line, counter-screen for TRPC4 allosteric potentiator project, confirmation (AID 449724;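 active means calcium signal rise more than 3 SD above the low-dose agonist control mean, in both duplicate plates and the primary screen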); conditions: HEK293 mu-opioid receptor cells, Fluo-4 calcium flux, at 10 µM, compound added before EC20 DAMGO stimulus; hits give high values
smiles,measurement,setting,value
COc1ccc(C(CNC(=O)CCOc2ccccc2)N(C)C)cc1 (stereo unspecified),activation,[1],145% (active)
same,activation,[2],77% (active)
same,outcome,[3],inactive
same,outcome,[4],inactive
same,outcome,[5],inactive
same,outcome,[6],inactive
same,outcome,[7],inactive
same,outcome,[8],inactive
same,outcome,[9],inactive
same,activation,[10],45% (active)
same,outcome,[11],inactive
same,outcome,[12],inactive
same,outcome,[13],inactive
same,outcome,[14],inactive
same,outcome,[15],inactive
same,outcome,[16],inactive
Cc1ccc(-n2cc(CNC(C)c3cnn(C)c3C)c(-c3ccc(F)cc3)n2)cc1 (stereo unspecified),activation,[1],195% (active)
same,activation,[2],86% (active)
same,outcome,[3],inactive
same,outcome,[4],inactive
same,outcome,[5],inactive
same,outcome,[6],inactive
same,outcome,[7],inactive
same,outcome,[8],inactive
same,outcome,[9],inactive
same,activation,[10],30.5% (active)
same,outcome,[11],inactive
same,outcome,[12],inactive
same,outcome,[13],inactive
same,outcome,[14],inactive
same,outcome,[15],inactive
same,outcome,[16],inactive
Cc1sc(NC(=O)c2ccccc2)c(C(=O)NCCN(C)C)c1C,activation,[1],128% (active)
same,outcome,[2],inactive
same,outcome,[3],inactive
same,outcome,[4],inactive
same,outcome,[5],inactive
same,outcome,[6],inactive
same,outcome,[7],inactive
same,outcome,[8],inactive
same,outcome,[9],inactive
same,outcome,[10],inactive
same,outcome,[11],inactive
same,activation,[12],12.1% (active)
same,outcome,[13],inactive
same,outcome,[14],inactive
same,outcome,[15],inactive
same,outcome,[16],inactive
CCCN(CCC(=O)Nc1cc(OC)cc(OC)c1)CC1CC1,activation,[1],180% (active)
same,activation,[2],69% (active)
same,outcome,[3],inactive
same,outcome,[4],inactive
same,outcome,[5],inactive
same,outcome,[6],inactive
same,outcome,[7],inactive
same,outcome,[8],inactive
same,outcome,[9],inactive
same,activation,[10],49% (active)
same,outcome,[11],inactive
same,activation,[12],54.9% (active)
same,outcome,[13],inactive
same,outcome,[14],inactive
same,outcome,[15],inactive
same,outcome,[16],inactive
Cn1c(=O)c2c(nc(CN3CCc4ccccc4C3)n2Cc2ccccc2F)n(C)c1=O,activation,[1],221% (active)
same,outcome,[2],inactive
same,outcome,[3],inactive
same,outcome,[4],inactive
same,outcome,[5],inactive
same,outcome,[6],inactive
same,outcome,[7],inactive
same,outcome,[8],inactive
same,outcome,[9],inactive
same,outcome,[10],inactive
same,outcome,[11],inactive
same,outcome,[12],inactive
same,outcome,[13],inactive
same,outcome,[14],inactive
same,outcome,[15],inactive
same,outcome,[16],inactive
CC(=O)n1cc([C@H]2C=C(C(=O)NCc3ccccc3)O[C@@H](OCc3ccc(CO)cc3)C2)c2ccccc21,outcome,[1],inactive
same,outcome,[2],inactive
same,outcome,[3],inactive
same,outcome,[4],inactive
same,outcome,[5],inactive
same,outcome,[6],inactive
same,outcome,[7],inactive
same,outcome,[8],inactive
same,outcome,[9],inactive
same,outcome,[10],inactive
same,outcome,[11],inactive
same,outcome,[12],inactive
same,outcome,[13],inactive
same,outcome,[14],inactive
same,outcome,[15],inactive
same,outcome,[16],inactive
CCn1c(N2CCN(C(=S)NCCc3ccccc3)CC2)nc2ccccc21,outcome,[1],inactive
same,outcome,[2],inactive
same,outcome,[3],inactive
same,outcome,[4],inactive
same,outcome,[5],inactive
same,outcome,[6],inactive
same,outcome,[7],inactive
same,outcome,[8],inactive
same,outcome,[9],inactive
same,outcome,[10],inactive
same,outcome,[11],inactive
same,activation,[12],21% (active)
same,outcome,[13],inactive
same,outcome,[14],inactive
same,outcome,[15],inactive
same,outcome,[16],inactive
CCOC(=O)C1(Cc2cccc(F)c2)CCN(Cc2cnn(CC)c2)CC1,activation,[1],118% (active)
same,activation,[2],92% (active)
same,outcome,[3],inactive
same,outcome,[4],inactive
same,outcome,[5],inactive
same,outcome,[6],inactive
same,outcome,[7],inactive
same,outcome,[8],inactive
same,outcome,[9],inactive
same,activation,[10],51.5% (active)
same,outcome,[11],inactive
same,outcome,[12],inactive
same,outcome,[13],inactive
same,outcome,[14],inactive
same,outcome,[15],inactive
same,outcome,[16],inactive
Cn1c2ccccc2c(=O)c2c(=O)n(C3CCCCC3)c(-c3ccco3)nc21,outcome,[1],inactive
same,outcome,[2],inactive
same,outcome,[3],inactive
same,outcome,[4],inactive
same,outcome,[5],inactive
same,outcome,[6],inactive
same,outcome,[7],inactive
same,outcome,[8],inactive
same,outcome,[9],inactive
same,outcome,[10],inactive
same,outcome,[11],inactive
same,outcome,[12],inactive
same,outcome,[13],inactive
same,outcome,[14],inactive
same,activation,[15],68.6% (active)
same,outcome,[16],inactive
Cc1csc2c(N3CCN(C(=O)Nc4ccc(Cl)c(Cl)c4)CC3)ncnc12,activation,[1],115% (active)
same,outcome,[2],inactive
same,outcome,[3],inactive
same,outcome,[4],inactive
same,outcome,[5],inactive
same,outcome,[6],inactive
same,outcome,[7],inactive
same,outcome,[8],inactive
same,outcome,[9],inactive
same,outcome,[10],inactive
same,outcome,[11],inactive
same,activation,[12],40.3% (active)
same,outcome,[13],inactive
same,outcome,[14],inactive
same,outcome,[15],inactive
same,outcome,[16],inactive
O=C(Nc1ccncc1)c1ccc(Cl)c(S(=O)(=O)N2CCc3ccccc32)c1,activation,[1],108% (active)
same,outcome,[2],inactive
same,outcome,[3],inactive
same,outcome,[4],inactive
same,outcome,[5],inactive
same,outcome,[6],inactive
same,outcome,[7],inactive
same,outcome,[8],inactive
same,outcome,[9],inactive
same,outcome,[10],inactive
same,outcome,[11],inactive
same,activation,[12],17.7% (active)
same,outcome,[13],inactive
same,outcome,[14],inactive
same,outcome,[15],inactive
same,outcome,[16],inactive
Nc1c(C(=O)c2ccccc2)sc2nsc(SCCN3CCCC3)c12,activation,[1],89% (active)
same,outcome,[2],inactive
same,outcome,[3],inactive
same,outcome,[4],inactive
same,outcome,[5],inactive
same,outcome,[6],inactive
same,outcome,[7],inactive
same,outcome,[8],inactive
same,outcome,[9],inactive
same,activation,[10],410% (active)
same,outcome,[11],inactive
same,activation,[12],93% (active)
same,outcome,[13],inactive
same,outcome,[14],inactive
same,activation,[15],84.3% (active)
same,outcome,[16],inactive
CC(C)(C)c1cc(O)c(C(C)(C)C)cc1O,activation,[1],100% (active)
same,outcome,[2],inactive
same,outcome,[3],inactive
same,outcome,[4],inactive
same,outcome,[5],inactive
same,outcome,[6],inactive
same,outcome,[7],inactive
same,outcome,[8],inactive
same,outcome,[9],inactive
same,outcome,[10],inactive
same,outcome,[11],inactive
same,activation,[12],55.9% (active)
same,outcome,[13],inactive
same,outcome,[14],inactive
same,activation,[15],47.1% (active)
same,outcome,[16],inactive
O=C(NC(=S)NNC(=O)c1ccccc1[N+](=O)[O-])c1ccc(Br)cc1,activation,[1],141% (active)
same,outcome,[2],inactive
same,outcome,[3],inactive
same,outcome,[4],inactive
same,outcome,[5],inactive
same,outcome,[6],inactive
same,outcome,[7],inactive
same,outcome,[8],inactive
same,outcome,[9],inactive
same,activation,[10],29% (active)
same,outcome,[11],inactive
same,outcome,[12],inactive
same,outcome,[13],inactive
same,outcome,[14],inactive
same,activation,[15],15.6% (active)
same,outcome,[16],inactive
CCN1CCN(c2ccc(S(=O)(=O)N3CCCCC3)cc2NC(=O)CC(C)c2ccccc2)CC1 (stereo unspecified),activation,[1],140% (active)
same,outcome,[2],inactive
same,outcome,[3],inactive
same,outcome,[4],inactive
same,outcome,[5],inactive
same,outcome,[6],inactive
same,outcome,[7],inactive
same,outcome,[8],inactive
same,outcome,[9],inactive
same,outcome,[10],inactive
same,outcome,[11],inactive
same,outcome,[12],inactive
same,outcome,[13],inactive
same,outcome,[14],inactive
same,outcome,[15],inactive
same,outcome,[16],inactive
Cc1sc2ncnc(NCC(c3ccco3)N3CCCC3)c2c1C (stereo unspecified),activation,[1],143% (active)
same,activation,[2],178% (active)
same,outcome,[3],inactive
same,outcome,[4],inactive
same,outcome,[5],inactive
same,outcome,[6],inactive
same,outcome,[7],inactive
same,outcome,[8],inactive
same,outcome,[9],inactive
same,outcome,[10],inactive
same,outcome,[11],inactive
same,activation,[12],78.8% (active)
same,outcome,[13],inactive
same,outcome,[14],inactive
same,outcome,[15],inactive
same,outcome,[16],inactive
